Among the data in PubChem BioAssay (Tox21) are Potency, outcome and activity change, positive = activation values, retold here.

The target of experiment [1] is Luciferin 4-monooxygenase (Photinus pyralis) (UniProt P08659). The experiment can be described thus: qHTS assay to identify small molecule inhibitors of firefly luciferase (AID 1224835). Note: nearly all actives have a fitted effect of over 25% in size. Note: potency is the fitted concentration of half-maximal effect. The method, boiled down:
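Quantitative HTS format; KM concentrations of both substrates. Purified P. pyralis FLuc activity quantified from luminescence images.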

Experiment [2] can be described thus: qHTS assay to identify small molecule agonists of the constitutive androstane receptor (CAR) signaling pathway - cell viability counter screen (AID 1224836). Note: nearly all actives have a fitted effect of over 45% in size. Note: potency is the fitted concentration of half-maximal effect. The method, boiled down:
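HepG2-CYP2B6-hCAR, 2500 cells/well, 4 h pre-incubation; cpd 15 conc + PK11195 0.75 uM final; 23 h, 37 C/5% CO2; CellTiter-Fluor, fluorescence.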

A short description of experiment [3]: qHTS assay to identify small molecule antagonists of the constitutive androstane receptor (CAR) signaling pathway - cell viability counter screen (AID 1224837). Note: nearly all actives have a fitted effect of over 45% in size. Note: potency is the fitted concentration of half-maximal effect. The essentials:
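HepG2 cells stably expressing hCAR and a CYP2B6-2.2kb reporter were plated and pre-incubated 4 hr at 37 C/5% CO2, then given compounds at 15 concentrations plus 50 nM CITCO (final). After 23 hr, viability was read by CellTiter-Fluor fluorescence.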

Experiment [4] addresses Nuclear receptor subfamily 1 group I member 3 (Homo sapiens) (UniProt Q14994). The experiment can be described thus: qHTS assay to identify small molecule antagonists of the constitutive androstane receptor (CAR) signaling pathway (AID 1224838). Note: nearly all actives have a fitted effect of over 40% in size. Note: potency is the fitted concentration of half-maximal effect. The essentials: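 HepG2 cells stably co-transfected with hCAR and a CYP2B6-2.2kb luciferase reporter were seeded 4 h before compound addition at 15 concentrations. Cells were stimulated with 50 nM CITCO (final) for 24 h at 37 C; luciferase luminescence was then read.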
(In general: qHTS replaces the single test concentration by a dilution series.)

Experiment [5] shares this target. The experiment can be described thus: qHTS assay to identify small molecule agonists of the constitutive androstane receptor (CAR) signaling pathway (AID 1224839). Note: nearly all actives have a fitted effect of over 15% in size. Note: potency is the fitted concentration of half-maximal effect. The essentials:
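HepG2-CYP2B6-hCAR cells, 2500/well, 4 h pre-incubation; compounds 15 conc.; PK11195 0.75 uM final; 24 h, 37 C/5% CO2; ONE-Glo luciferase read.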

Experiment [6] can be described thus: qHTS assay to identify small molecule agonists of the hypoxia (HIF-1) signaling pathway (AID 1224846; active = well fitted activation curve with a large enough effect in the signal ratio in the repeat runs, not every such curve was filed as active; the % refers to the signal ratio). The method, boiled down:
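HRE-bla ME-180 cells (beta-lactamase reporter under hypoxia response element) were plated at 2,000 cells/well in medium with 0.5% dialyzed FBS, rested 5 hrs, then given compounds in DMSO for 17 hrs at 37C, 5% CO2. Reporter induction was read with CCF4-AM FRET substrate.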

Experiment [7] is described as follows: qHTS assay to identify small molecule agonists of H2AX - cell viability counter screen (AID 1224847; calls by dose curve; note: top concentration of the series differs between compounds; nearly all actives have a fitted effect of over 30% in size). The method, boiled down: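 Cells plated first: CHO-K1, 1000 per well in 10% FBS medium, incubated overnight at 37C. Then 15-point compound titration added (final DMSO 0.76%) for 3 hr. Finally CellTiter-Glo added and luminescence read.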
A short description of experiment [8]: qHTS RealTime-Glo MT Cell Viability Assay in HepG2 cells - 24 hour (AID 1224867). Note: nearly all actives have a fitted effect of over 50% in size. Note: potency is the fitted concentration of half-maximal effect. The essentials:
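Tox21 10K library screened in qHTS format on HepG2 cells carrying RealTime-Glo reagents. Compounds were added after a 5 h preincubation, and the luminescent signal from continuous culture was measured repeatedly during 40 h treatment.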

A short description of experiment [9]: A CellTox Green Cytotoxicity Assay to monitor cytotoxicity in HEK293 cells - 0 hour (AID 1224869). Note: nearly all actives have a fitted effect of over 50% in size. The method, boiled down: (§1)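 HEK293 cells premixed with CellTox Green dye were seeded at 600 cells/well and left 5 h at 37 C/5% CO2 before pin transfer of 23 nL compound in DMSO. Fluorescence from dye bound to dead-cell DNA was read during 40 h treatment.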
A short description of experiment [10]: qHTS RealTime-Glo MT Cell Viability Assay in HepG2 cells - 40 hour (AID 1224870). Note: nearly all actives have a fitted effect of over 50% in size. Note: potency is the fitted concentration of half-maximal effect. The essentials: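 HepG2 cells mixed with RealTime-Glo MT reagents (NanoLuc plus cell-permeant prosubstrate) were seeded at 600 cells/well, incubated 5 h at 37 C/5% CO2, then pinned with compounds in DMSO; nonlytic luminescence tracked viability during 40 h treatment.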
The nature of experiment [11]: qHTS assay to identify small molecule antagonists of the estrogen related receptor signaling pathway with the pleiotropic PPARgamma coactivator (PGC) from Tox21 10K library - cell viability counter screen (AID 1224840; active = well fitted cell-killing curve with a large enough effect in the repeat runs, not every such curve was filed as active; note: nearly all actives have a fitted effect of over 40% in size; note: potency is the fitted concentration of half-maximal effect). The method, boiled down: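 PGC/ERR cells were seeded at 2,000 cells/well and left 6 hours at 37 C/5% CO2 before pin-tool addition of compounds in DMSO. After 17.5 hours at 37 C, CellTiter-Fluor was added and fluorescence read 30 minutes later.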

Experiment [12] has as its target Thyrotropin receptor (Homo sapiens) (UniProt P16473). The experiment in a line: qHTS assay to identify small molecule agonists of the thyroid stimulating hormone receptor (TSHR) signaling pathway (AID 1224843; calls by dose curve; note: nearly all actives have a fitted effect of over 45% in size). The essentials:
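Cell line HEK293 with TSHR; density 800/well. Exposure 30 min RT. Readout HTRF cAMP (cAMP-d2/anti-cAMP-cryptate), 1 h RT before reading.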

Experiment [13] in a line: qHTS assay to identify small molecule agonists of the hypoxia (HIF-1) signaling pathway - cell viability counter screen (AID 1224844; calls by dose curve; note: nearly all actives have a fitted effect of over 50% in size). The method, boiled down: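 HRE-bla ME-180 cells in medium with 0.5% dialyzed FBS were preincubated 5 hrs at 37C, exposed to compounds for 17 hrs, then viability was read as CellTiter-Glo luminescence after 30 min at room temperature, in the reporter wells.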

A short description of experiment [14]: qHTS assay to identify small molecule agonists of H2AX (AID 1224845; active = well fitted activation curve with a large enough effect in the signal ratio in the repeat runs, not every such curve was filed as active; the % refers to the signal ratio). The method, boiled down: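 Wild-type CHO-K1 cells plated overnight, then exposed 3 hr at 37C to compounds at 15 concentrations (0.76% DMSO). Lysed, then HTRF anti-pH2AX(S139)-cryptate/anti-H2AX-d2 detection after 24 hr at room temperature; emissions 665 and 620 nm.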
Experiment [15] is described as follows: qHTS RealTime-Glo MT Cell Viability Assay in HEK293 cells - 32 hour (AID 1224868). Note: nearly all actives have a fitted effect of over 50% in size. Note: potency is the fitted concentration of half-maximal effect. The method, boiled down: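 Luminescence generated by NanoLuc from substrate produced by living HEK293 cells served as the viability signal. Each value reflects the reading at its stated time point during continuous 40 h compound exposure at 37 C.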
Experiment [16] can be described thus: A CellTox Green Cytotoxicity Assay to monitor cytotoxicity in HEK293 cells - 40 hour (AID 1224871). Note: nearly all actives have a fitted effect of over 45% in size. Note: potency is the fitted concentration of half-maximal effect. The essentials: as §1
Experiment [17] is described as follows: qHTS assay to identify small molecule agonists of the estrogen related receptor signaling pathway with the pleiotropic PPARgamma coactivator (PGC) from Tox21 10K library (AID 1224842). Note: nearly all actives have a fitted effect of over 15% in size. The method, boiled down:
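PGC/ERR reporter cells (NTP line) were seeded 2,000 per well, rested 6 h at 37 C/5% CO2, then pin-dosed with compounds in DMSO for 18 h at 37 C; luciferase read by One-Glo luminescence after 30 min at room temperature.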

Experiment [18] can be described thus: qHTS assay to identify small molecule antagonists of the estrogen related receptor (ERR) signaling pathway from Tox21 library (AID 1224848). Note: nearly all actives have a fitted effect of over 50% in size. Note: potency is the fitted concentration of half-maximal effect. The method, boiled down:
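Screening used an ERR reporter line supplied by NTP, exposed for 18 h at 37 C to library compounds delivered in DMSO. Signal was luciferase luminescence developed with ONE-Glo at room temperature for 30 min.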

The nature of experiment [19]: qHTS assay to identify small molecule agonists of the estrogen related receptor (ERR) signaling pathway from Tox21 library (AID 1224849; calls by dose curve; note: nearly all actives have a fitted effect of over 15% in size). The settings on record: ERR reporter cell line, ONE-Glo luciferase, 18 h. The essentials:
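ERR reporter cell line (NTP) seeded, rested 6 h at 37 C/5% CO2, then pinned with Tox21 compounds in DMSO. After 18 h at 37 C, ONE-Glo luciferase luminescence was read following 30 min at room temperature.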

Experiment [20] is described as follows: qHTS assay to identify small molecule antagonists of the estrogen related receptor signaling pathway with the pleiotropic PPARgamma coactivator (PGC) from Tox21 10K library (AID 1224841; call rule not given here; note: potency is the fitted concentration of half-maximal effect). The essentials: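 PGC/ERR reporter cells were seeded at 2,000 cells/well and held 6 hours at 37 C/5% CO2 before pin-tool addition of compounds in DMSO. After 18 hours at 37 C, One-Glo was added and luminescence read after 30 minutes at room temperature.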

Values joined by “and” are separate entries in the source; they are usually repeats but may differ in a detail not shown here. Identical values can stand only once. Records with an inconclusive call do not appear. Some compounds were tested as several samples or in several runs, with calls that do not always agree. Active and inactive are the calls of the source. Unless noted, calls come from the whole dose curve; as a rule, active = well fitted curve in the direction sought with a large enough effect in the repeat runs; inconclusive = weak or mixed curves; inactive = no such curve, though single readings can be large; an effect the other way counts as inactive or inconclusive.
% is set by controls: 0 for no effect and ±100 for the full control effect.

Chain of Nuclear receptor subfamily 1 group I member 3 (Homo sapiens) (Q14994 whole entry, looked up): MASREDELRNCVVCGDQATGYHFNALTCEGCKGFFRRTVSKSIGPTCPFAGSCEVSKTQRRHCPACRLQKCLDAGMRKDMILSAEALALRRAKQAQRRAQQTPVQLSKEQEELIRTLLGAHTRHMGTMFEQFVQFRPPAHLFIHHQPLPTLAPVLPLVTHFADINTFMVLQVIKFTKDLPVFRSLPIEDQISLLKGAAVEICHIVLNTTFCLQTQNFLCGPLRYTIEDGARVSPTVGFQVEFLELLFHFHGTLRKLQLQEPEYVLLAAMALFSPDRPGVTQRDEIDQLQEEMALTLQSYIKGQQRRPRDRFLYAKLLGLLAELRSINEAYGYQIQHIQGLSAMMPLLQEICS
Chain of Thyrotropin receptor (Homo sapiens) (P16473 whole entry, looked up): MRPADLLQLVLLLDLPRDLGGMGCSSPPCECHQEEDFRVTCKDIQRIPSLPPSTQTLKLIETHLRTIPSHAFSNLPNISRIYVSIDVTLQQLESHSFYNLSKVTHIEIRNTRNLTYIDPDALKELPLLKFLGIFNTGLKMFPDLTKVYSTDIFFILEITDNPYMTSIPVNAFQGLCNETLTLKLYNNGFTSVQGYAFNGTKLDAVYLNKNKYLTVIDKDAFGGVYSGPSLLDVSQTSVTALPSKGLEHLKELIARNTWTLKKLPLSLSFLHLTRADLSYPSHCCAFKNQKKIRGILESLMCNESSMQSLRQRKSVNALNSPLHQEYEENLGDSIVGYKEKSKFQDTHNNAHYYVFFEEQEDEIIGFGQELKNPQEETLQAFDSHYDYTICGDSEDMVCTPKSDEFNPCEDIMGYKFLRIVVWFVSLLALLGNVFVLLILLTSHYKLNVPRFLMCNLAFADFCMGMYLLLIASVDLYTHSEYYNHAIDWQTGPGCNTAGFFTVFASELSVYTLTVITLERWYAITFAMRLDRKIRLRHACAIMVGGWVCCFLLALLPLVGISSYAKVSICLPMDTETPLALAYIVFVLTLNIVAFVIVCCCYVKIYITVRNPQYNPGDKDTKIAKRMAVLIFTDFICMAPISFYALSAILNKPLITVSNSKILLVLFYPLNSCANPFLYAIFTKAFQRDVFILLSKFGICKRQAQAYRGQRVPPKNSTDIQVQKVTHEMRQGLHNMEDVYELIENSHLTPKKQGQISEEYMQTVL
Chain of Luciferin 4-monooxygenase (Photinus pyralis) (P08659 whole entry, looked up): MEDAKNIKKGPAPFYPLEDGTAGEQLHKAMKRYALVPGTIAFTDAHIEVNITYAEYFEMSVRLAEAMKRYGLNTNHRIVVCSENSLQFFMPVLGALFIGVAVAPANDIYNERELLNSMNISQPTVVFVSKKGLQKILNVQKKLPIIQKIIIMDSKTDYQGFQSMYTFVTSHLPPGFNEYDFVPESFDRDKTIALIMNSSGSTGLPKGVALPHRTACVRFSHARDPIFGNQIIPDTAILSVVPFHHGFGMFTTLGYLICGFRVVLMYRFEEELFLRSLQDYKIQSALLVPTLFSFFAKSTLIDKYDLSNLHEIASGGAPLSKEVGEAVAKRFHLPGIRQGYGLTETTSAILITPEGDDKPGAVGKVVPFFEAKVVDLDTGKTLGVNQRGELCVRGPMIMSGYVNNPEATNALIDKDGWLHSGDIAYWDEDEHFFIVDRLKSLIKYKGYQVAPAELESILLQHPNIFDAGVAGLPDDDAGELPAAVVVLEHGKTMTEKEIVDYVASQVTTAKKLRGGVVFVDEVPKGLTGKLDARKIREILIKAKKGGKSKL

Regarding `COc1cccc(O)c1O`, the Potency result in experiment [1], in experiment [2], in experiment [3], in experiment [4], in experiment [5] and in [7] was “inactive” each time. The Potency entry in experiment [8], in experiment [9] and in experiment [10] was “inactive” in each case. The result in experiment [6] was inactive.

As for `CCCCOC(=O)c1ccc(O)cc1`, the Potency in [1] was 80.7 µM (active) and 63.3 µM (active) and inactive; in [5], 55.1 µM (active) and 30.6 µM (active) and inactive; in experiment [15], 24.8 µM (active). Further, the Potency result in [2], in [3], in [4], in [11], in [12] and in experiment [13] was “inactive” throughout. In addition, the Potency result in [14], in [7], in [8], in [9] and in [10] was “inactive” throughout.

On to `CC12CCC(CC1)C(C)(C)O2`, for which the Potency result in [1], in experiment [2], in [3], in experiment [11], in experiment [12] and in experiment [13] was “inactive” in each case. For the same molecule, the Potency entry in experiment [14], in [7], in [8], in experiment [15], in experiment [9] and in experiment [10] was “inactive” each time. For the same molecule, the Potency result in experiment [16] was “inactive”. In addition, in [6], the molecule was classed as inactive.

Consider `COc1ccc2cc(S(=O)(=O)N[C@H](CC(=O)N[C@H](Cc3ccc(CN4[C@H](C)CCC[C@@H]4C)cc3)C(=O)N(C)C(C)C)c3ccc4c(c3)OCO4)ccc2c1`, for which the Potency entry in [1], in experiment [5], in experiment [17], in experiment [12] and in experiment [9] was “inactive” each time. Moreover, the Potency in experiment [2] is 23 µM (active); in [3], 25.8 µM (active); in experiment [4] it was 41 µM (active); in experiment [11], 29 µM (active); in experiment [18], 25.8 µM (active); in [8] it was 52 µM (active). The Potency in [10] and in experiment [16] was 52 µM (active) each time. Moreover, the activity change, positive = activation in experiment [19] (at 92.4 µM (top of the series)) was -76% (inactive).

`O=S1(=O)OC(c2ccc(O)cc2)(c2ccc(O)cc2)c2ccccc21`: the Potency in experiment [1] was 31.7 µM (active) and 17.8 µM (active) and 12.3 µM (active); in [2] it was 30.6 µM (active) and 27.3 µM (active) and 33.5 µM (active); in [3] it was 27.3 µM (active) and 13.3 µM (active); in experiment [11], 30.6 µM (active) and 27.3 µM (active) and 21.1 µM (active); in experiment [20], 54.5 µM (active) and 61.1 µM (active) and inactive; in [8], 49 µM (active) and inactive. Also, the Potency in experiment [10] was 49 µM (active) and inactive. The Potency result in experiment [4], in [5], in experiment [17], in experiment [18], in experiment [15] and in [9] was “inactive” throughout. In experiment [6], the call was inactive. The activity change, positive = activation was -3.19% (inactive) in experiment [19] (at 42.5 µM (top of the series)); -32% (inactive) and -12.4% (inactive) in [19] (at 92.4 µM (top of the series)).

With `Cc1ncc([N+](=O)[O-])n1CCO`, the Potency entry in experiment [1], in [2], in [3], in experiment [4], in [5] and in experiment [11] was “inactive” each time. Besides, the Potency result in experiment [20], in experiment [17], in [12], in [13], in experiment [14] and in experiment [7] was “inactive” throughout. Besides, the Potency entry in experiment [18], in experiment [8], in experiment [9] and in experiment [10] was “inactive” each time. In addition, the activity change, positive = activation was 4.15% (inactive) in experiment [19] (at 42.5 µM (top of the series)); 5.04% (inactive) and 2.17% (inactive) in experiment [19] (at 92.4 µM (top of the series)).
